The campaign covered roughly 2,100 compounds. About 770 (37%) were called active.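 Rule for the calls: active = by-eye trace score of 1 for enhancers or -1 for inhibitors, so actives lie on both sides (some results past the limit were not filed as active); inactive = score 0, or 3 fluorescent, or 4 baseline rise.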 Some of the results follow.
Biological target: G protein-activated inward rectifier potassium channel 2 (Homo sapiens) + G protein-activated inward rectifier potassium channel 1 (Homo sapiens) (UniProt P48051+P48549)
Sequence (P48051 whole entry, looked up): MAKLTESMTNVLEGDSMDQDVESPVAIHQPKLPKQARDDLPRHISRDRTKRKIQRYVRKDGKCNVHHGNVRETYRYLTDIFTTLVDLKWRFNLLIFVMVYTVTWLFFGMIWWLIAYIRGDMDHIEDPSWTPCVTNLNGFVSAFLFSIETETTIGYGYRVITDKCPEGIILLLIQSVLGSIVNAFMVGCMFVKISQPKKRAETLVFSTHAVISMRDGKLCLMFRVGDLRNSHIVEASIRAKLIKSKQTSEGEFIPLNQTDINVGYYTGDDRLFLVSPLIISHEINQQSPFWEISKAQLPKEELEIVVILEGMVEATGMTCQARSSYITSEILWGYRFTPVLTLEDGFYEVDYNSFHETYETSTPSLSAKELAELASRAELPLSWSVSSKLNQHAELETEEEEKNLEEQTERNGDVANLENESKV
Sequence (P48549 whole entry, looked up): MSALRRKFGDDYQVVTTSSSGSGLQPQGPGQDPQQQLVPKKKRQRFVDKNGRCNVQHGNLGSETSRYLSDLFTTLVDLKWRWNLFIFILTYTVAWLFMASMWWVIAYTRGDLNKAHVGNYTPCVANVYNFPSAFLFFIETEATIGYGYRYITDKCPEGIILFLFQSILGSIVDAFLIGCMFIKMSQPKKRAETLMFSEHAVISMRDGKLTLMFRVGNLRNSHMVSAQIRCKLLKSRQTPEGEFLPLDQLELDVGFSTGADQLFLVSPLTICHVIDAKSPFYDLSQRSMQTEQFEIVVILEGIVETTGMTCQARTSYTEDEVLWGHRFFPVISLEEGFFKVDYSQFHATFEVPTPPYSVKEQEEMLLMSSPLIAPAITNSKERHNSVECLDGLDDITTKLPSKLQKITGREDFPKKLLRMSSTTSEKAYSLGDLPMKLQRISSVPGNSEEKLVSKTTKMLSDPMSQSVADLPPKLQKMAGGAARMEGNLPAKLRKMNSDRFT
Test: GIRK1/2 thallium flux modulators, retest, confirmation, cell-based, HEK293 rmGlu8/hGIRK1/2, FluoZin-2 (AID 623911)
Details: HEK293 rmGlu8/hGIRK1/2, thallium flux FluoZin-2; actives lie on both sides; glutamate co-added at its EC20 level

SMILES	manual score
COc1cc(/C=C2/SC(=S)NC2=O)ccc1OS(=O)(=O)c1ccc(C)cc1	0 (inactive)
N#CC(C#N)=C1C=C2C=C(N3CCCCC3)CCC2CC1 (centres undefined)	3 (inactive)
COc1cccc(-c2cc(C(=O)NC3CCCC3)no2)c1	0 (inactive)
Oc1[nH]c2ccccc2c1N=Nc1nc2ccccc2s1	1 (active)
Cc1ccc(NC2CC(=O)N(CCc3ccccc3)C2=O)cc1 (centres undefined)	0 (inactive)
Cc1cc(=S)[nH]c2c(C)cccc12	1 (active)
C/C(=N\NC(=O)COc1ccc(C)cc1C(C)C)c1ccc(-n2ccnc2)cc1	-1 (active)
O=C(Nc1ccc2c(c1)OCCO2)NC12CC3CC(CC(C3)C1)C2	1 (active)
Cc1ccc(NCC(=O)Nc2cccc(S(=O)(=O)N(C)C)c2)c(Cl)c1	0 (inactive)
Cc1cc(C)c(NC(=O)c2ccc(S(=O)(=O)N(C)C)cc2)c(C)n1	0 (inactive)
COc1cc(/C=C2\SC(=S)NC2=O)ccc1OS(=O)(=O)c1ccccc1	1 (active)
CCc1nnc(NC(=O)CSc2nnc(-c3c[nH]c4ccccc34)n2CC)s1	0 (inactive)
COC(=O)c1ccc(NC(=S)NC(=O)c2cc(-c3ccccc3)nc3ccccc23)cc1	0 (inactive)
Cc1ccccc1Cn1c(=N)n(CC(O)c2ccco2)c2ccccc21 (centres undefined)	-1 (active)
CCCn1nnc(NC(=O)COc2ccc(C3CCCCC3)cc2)n1	0 (inactive)
CCOC(=O)C1=C(C)NC2=C(C(=O)C(C(=O)OCC)C(c3cccc(OC)c3)C2)C1c1ccccn1 (centres undefined)	0 (inactive)
O=C(c1cc2nc(-c3ccccc3)cc(-c3ccccc3)n2n1)N1CCN(C(=O)c2ccco2)CC1	0 (inactive)
Cc1csc(SCC(=O)Nc2nc3ccccc3s2)n1	0 (inactive)
Cc1ccc2oc(=O)c3cnn(CC(=O)N4CCc5ccccc5C4)c3c2c1	0 (inactive)
CCCc1cc(-c2n[nH]c(=S)n2CC(C)C)cs1	0 (inactive)
O=C1/C(=C\c2ccccn2)SC(=S)N1Nc1ncc(C(F)(F)F)cc1Cl	0 (inactive)
O=C(O)c1oc2ccccc2c1CSc1ccccn1	0 (inactive)

SMILES	manual score
CC(=O)c1c(C)[nH]c(C(=O)CSc2ncnc3sc(-c4ccccc4)cc23)c1C	1 (active)
O=C(CSc1nc2ccccc2[nH]1)NC1CCCc2ccccc21 (centres undefined)	0 (inactive)
O=C(Cc1ccccc1)N/N=C/c1cccn1-c1ccc([N+](=O)[O-])cc1	1 (active)
CCOc1ccccc1NC(=O)CSc1nnc(-c2ccccn2)n1Cc1ccco1	0 (inactive)
O=C(NNc1ncc(C(F)(F)F)cc1Cl)c1c(Cl)cccc1Cl	0 (inactive)
O=C(c1ccccc1CCc1ccccc1)N1CCN(c2ccccn2)CC1	-1 (active)
CCOc1ccc(NC(=O)CCC(=O)c2ccc(-c3ccccc3)cc2)cc1	0 (inactive)
Clc1cccc(CSc2nc3ccncc3[nH]2)c1	1 (active)
CCC(=O)Nc1nc2ccc3nc(C)sc3c2s1	0 (inactive)
Cc1ccccc1C(=O)NC(=S)NCCc1ccccc1	0 (inactive)
COc1ccc(-c2nc(C#N)c(NCCCN(C)C)o2)cc1OC	0 (inactive)
O=C1c2ccccc2NC(c2ccc(-c3ccc(Br)cc3)o2)N1O (centres undefined)	0.5 (inactive)
Cc1ccc(NC(=O)CSc2nnc(CCNC(=O)OC(C)(C)C)o2)c(C)c1	0 (inactive)
CC(C)(C)S(=O)(=O)c1ccc(S(=O)(=O)C(C)(C)C)s1	0 (inactive)
CC(=O)c1cccc(NC(=O)C2CCCN2S(=O)(=O)c2cccc3cccnc23)c1 (centres undefined)	0 (inactive)
CC(C)NS(=O)(=O)c1ccc(OCC(=O)Nc2ccc3c(c2)OCO3)c(Cl)c1	0 (inactive)
Clc1cccc(-c2ccc(/C=N/n3cnnc3)o2)c1Cl	0 (inactive)
CCc1cccc(NC(=O)CCSCCC(=O)Nc2cccc(CC)c2)c1	0 (inactive)
CCc1ccc2c(c1)c(N=NC1=NC(=O)CS1)c(O)n2C	1 (active)
N#Cc1nc(Cc2ccccc2)oc1NCCc1ccccc1	-0.5 (inactive)
CCCN(CCC)CCCOC(=O)c1ccc(Cl)cc1Cl	-1 (active)
N#CC1=C(N)Oc2n[nH]c(-c3cccs3)c2C1c1ccco1 (centres undefined)	3 (inactive)

SMILES	manual score
N=c1c(C(=O)NCc2ccco2)cc2c(=O)n3ccccc3nc2n1CCc1ccccc1	-1 (active)
COc1ccc(/C=N\NC(=S)SCN2C(=O)C3CCC(C)(C2=O)C3(C)C)cc1 (centres undefined)	1 (active)
CC1=CC(C)(C)n2c(O)c(N=NC(N)=S)c3cccc1c32	0 (inactive)
CCCCn1c(NC(=S)Nc2ccccc2)nc2ccccc21	0 (inactive)
CC1Cc2ccccc2N1C(=S)NC(=O)c1ccc(Cl)cc1Cl (centres undefined)	1 (active)
COc1ccccc1C(=O)N1c2ccccc2Sc2ccccc21	-1 (active)
COc1cc(NC(=O)CSc2nccc(C)n2)c(C)cc1[N+](=O)[O-]	0 (inactive)
CCSc1ccccc1C(=O)Nc1cccnc1	0 (inactive)
CC(Sc1nnnn1C)C(=O)Nc1ccc(Oc2ccccc2)cc1 (centres undefined)	1 (active)
COc1ccc(CN(CCC#N)C(=S)NC(=O)c2ccccc2)cc1	1 (active)
O=C(CSc1ccc(-c2ccco2)nn1)c1ccccc1	0 (inactive)
COC(=O)c1ccc(Cl)c(NC(=O)CN2CCN(C)CC2)c1	0 (inactive)
CCCOc1cccc(OCCSc2nc(C)cc(=O)[nH]2)c1	0 (inactive)
S=c1[nH]nc(-c2ccco2)n1/N=C/c1ccc(Cl)cc1Cl	1 (active)
O=C(COc1ccccc1)NC(=S)Nc1ccc2c(c1)Cc1ccccc1-2	0 (inactive)
CCC(C)n1c(=S)[nH]c2c(sc3ccc([N+](=O)[O-])cc32)c1=O (centres undefined)	1 (active)
O=C(CSc1nnnn1-c1cccc2c1CCCC2)NC1CCCC1	-0.5 (inactive)
O=c1c2cc(Br)ccc2nc(-c2cccc(C(F)(F)F)c2)n1O	1 (active)
CC1CCCN(C(C(=O)Nc2ccc3c(c2)OCO3)c2ccccc2)C1 (centres undefined)	-1 (active)
O=C(Cc1ccccc1)NC(=S)Nc1cccc(C(F)(F)F)c1	0 (inactive)
CCCCNC(=S)NC(=O)c1ccc(Cl)cc1Cl	1 (active)
CCNC(=S)N/N=C1\CCCCc2ccccc21	4 (inactive)

SMILES	manual score
COC(=O)c1cc(NC(=O)c2ccoc2C)cc(C(=O)OC)c1	0 (inactive)
Cc1ccc2cccc(NC(=S)NC(=O)c3ccn(C)n3)c2n1	0 (inactive)
CC(Sc1nc2ccccc2c(=O)[nH]1)C(=O)O (centres undefined)	0 (inactive)
COc1ccc(C(=S)Nc2ccc(N(C)C)cc2)cc1	0 (inactive)
C=CCN(CC=C)S(=O)(=O)c1ccc(NC(=S)NC(=O)c2ccco2)cc1	0 (inactive)
Cc1ccccc1C(=O)NNC(=S)NC(=O)COc1ccccc1	1 (active)
COC(=O)C(NC(=O)COc1ccccc1)(Nc1nc2c(s1)CCCC2)C(F)(F)F (centres undefined)	-1 (active)
COC(=O)c1c(NC(=O)CSc2nnc(-c3cccnc3)n2Cc2ccco2)sc(C)c1C	-0.5 (inactive)
CC1Cc2nc(SCC(=O)Nc3nc4ccccc4s3)n(C)c(=O)c2S1 (centres undefined)	-0.5 (inactive)
CC(=O)c1sc(NC(=O)c2cc(-c3ccccc3)nn2-c2ccccc2)nc1C	1 (active)
CCCC(=O)Nc1ccccc1N1CCN(C(=O)c2ccccc2)CC1	-0.5 (inactive)
CCN(c1ccccc1)S(=O)(=O)c1ccc(NC(=S)NC(=O)c2ccc(Br)o2)cc1	1 (active)
COc1cc(/C=C(/C#N)c2ccc(F)cc2)ccc1OCc1ccc(C(=O)O)o1	0 (inactive)
Fc1cccc2sc(Nc3nnc(-c4ccco4)o3)nc12	1 (active)
O=C(NC(=S)NCCC1=CCCCC1)c1cncc(Br)c1	0 (inactive)
CCCn1c(O)c(N=NC(=O)c2ccco2)c2ccccc21	1 (active)
CCn1c(SCc2nc(-c3ccccc3)no2)nc2ccccc21	0 (inactive)
COc1cccc(C(=O)NC(=S)Nc2ccc3c4c(cccc24)CC3)c1	0 (inactive)
CC1CCc2nn(CC(=O)N3CCN(C(=O)c4ccco4)CC3)cc2C1 (centres undefined)	0 (inactive)
Cc1cc(NC(=O)CSc2nc3ccsc3c(=O)n2NC(=O)c2ccccc2)no1	0 (inactive)
CCn1c(NC(=S)Nc2ccccc2)nc2ccccc21	0 (inactive)
CN(C)CCCNC(=O)c1ccc(-c2nc(-c3ccc(Cl)cc3)cs2)cc1	0 (inactive)

SMILES	manual score
CCc1nnc(NS(=O)(=O)c2ccc(NC(=S)NC(=O)c3ccccc3)cc2)s1	0 (inactive)
CCNS(=O)(=O)c1cc(S(C)(=O)=O)ccc1Cl	0 (inactive)
O=C(NN=C1c2ccccc2-c2ccccc21)c1cccc(Br)c1	1 (active)
CC1CCN(C(=S)NC(=O)c2ccccc2)CC1	1 (active)
O=c1cc(CN2CCOCC2)nc(C2CC2)[nH]1	0 (inactive)
O=C(CNC(=S)NC(=O)c1cccs1)c1ccccc1	1 (active)
NC(=O)SCC(=O)Nc1ccc(Cl)cc1	1 (active)
C/C(=N\NC(=S)Nc1ccc(F)cc1)c1ccc2c(c1)OCCO2	1 (active)
Cc1cccc(OCC(O)Cn2c(=N)n(CCN3CCCCC3)c3ccccc32)c1 (centres undefined)	-1 (active)
CCOC(=O)C1=C(C)NC2=C(C(=O)CC(c3ccc(OC)c(OC)c3)C2)C1c1ccc(C)o1 (centres undefined)	0 (inactive)
O=C(CSc1nc(-c2ccccc2)cc(=O)[nH]1)N1CCc2ccccc21	0 (inactive)
O=C1OC2(CCCCC2)OC(=O)C1=CNc1nc2ccccc2s1	1 (active)
COc1ccc2c(c1)C(C)=CC(C)(C)N2C(=O)CNCc1ccc2c(c1)OCO2	-1 (active)
CCSc1nnc(NC(=O)c2nn(C(C)C)c(=O)c3ccccc23)s1	0 (inactive)
Cc1cccc(/C=C/C(=O)c2cc(Br)ccc(=O)c2O)c1	1 (active)
Cc1ccc(NC(=O)C(c2ccccc2)C2CCCC2)cc1 (centres undefined)	0 (inactive)
O=C(NCCSCc1ccco1)Nc1cccc(Cl)c1	1 (active)
Clc1ccc(Cl)c(OCc2cc(-c3ccccc3Cl)on2)c1	0 (inactive)
COc1cccc(C(=O)Nc2nc(-c3ccccc3)c(-c3ccccc3)o2)c1	1 (active)
CCCCNC(=S)N=Nc1c(O)n(Cc2ccccc2)c2ccccc12	0 (inactive)
O=c1c2ccccc2nc(-c2cccc(Cl)c2)n1O	1 (active)
